Inconclusive results are not listed. The source made the active and inactive calls. The calls were made as follows, unless noted: active = hit-call score of the fitted dose curve at least 0.9, where 1 is the maximum; inactive = score below 0.9.
What was measured:
[1] = target: Paired box protein Pax-6 (Homo sapiens) (UniProt P26367); assay: ATG_Pax6_CIS: Attagene CIS-FACTORIAL HepG2 Assay for human Paired Box 6 (PAX6) (AID 2282956); conditions: HepG2 CIS-FACTORIAL PAX6 reporter transcription, RNA readout; actives raise or lower the signal
Paired box protein Pax-6 (Homo sapiens), sequence (P26367 whole entry, looked up): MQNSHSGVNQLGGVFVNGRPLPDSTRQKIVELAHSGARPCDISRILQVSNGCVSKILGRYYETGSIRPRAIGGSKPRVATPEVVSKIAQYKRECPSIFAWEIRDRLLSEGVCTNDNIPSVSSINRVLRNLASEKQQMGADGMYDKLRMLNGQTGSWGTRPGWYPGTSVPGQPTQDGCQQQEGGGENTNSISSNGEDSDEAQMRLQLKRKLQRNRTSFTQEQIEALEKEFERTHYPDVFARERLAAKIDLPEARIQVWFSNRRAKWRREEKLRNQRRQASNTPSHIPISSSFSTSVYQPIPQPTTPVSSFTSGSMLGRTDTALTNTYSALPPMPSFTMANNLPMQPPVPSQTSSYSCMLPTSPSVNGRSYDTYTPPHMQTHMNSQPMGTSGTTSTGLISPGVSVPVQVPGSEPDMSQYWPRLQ
Outline: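 DMSO-referenced bidirectional fits of reporter mRNA fluorescence; HepG2 with transient cis-promoter MRTUs, 24 h post-dose, RT-PCR plus capillary electrophoresis detection.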

[2] = ATG_PXRE_CIS: Attagene CIS-FACTORIAL HepG2 Assay for human Pregnane X Receptor Element (PXRE) (AID 2282957); conditions: HepG2 Attagene CIS-FACTORIAL PXRE reporter, mRNA; actives raise or lower the signal
Outline: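 Fluorescent capillary electrophoresis of amplified reporter cDNA gave the signal, collected 24 h after dosing HepG2 cells that held transfected cis-element reporter constructs.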

[3] = ATG_PPRE_CIS: Attagene CIS-FACTORIAL HepG2 Assay for human Peroxisome Proliferator-activated Response Element (PPRE) (AID 2282958); conditions: HepG2 PPRE cis-element reporter, Attagene transcription factor profiling; actives raise or lower the signal
Outline: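 DMSO served as negative control and baseline for bidirectional curve fitting. Signal came from PPRE-regulated reporter mRNA in HepG2 cells, measured 24 h post-dosing by RT-PCR, 6-FAM primer extension and capillary electrophoresis.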

[4] = ATG_RORE_CIS: Attagene CIS-FACTORIAL HepG2 Assay for human RAR-related Orphan Receptor Element (RORE) (AID 2282959); conditions: HepG2 Attagene cis-factorial RORE reporter, mRNA; actives raise or lower the signal
Outline: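 Transfect HepG2 with MRTUs; treat 24 h; extract RNA; RT with oligo(dT); PCR with reporter-specific primers; 6-FAM primer extension; HpaI digest 2 h at 37 C; capillary electrophoresis. Fit vs DMSO, bidirectional.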

[5] = ATG_SREBP_CIS: Attagene CIS-FACTORIAL HepG2 Assay for human Sterol Regulatory Element Binding (SREBP) (AID 2282962); conditions: HepG2 Attagene cis-factorial SREBP reporter, mRNA; actives raise or lower the signal
Outline: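 In this cis-format assay, HepG2 liver cells express reporters controlled by promoter elements responsive to native transcription factors. Exposure lasts 24 h; reporter mRNA fluorescence from capillary electrophoresis gives the signal, fitted bidirectionally against DMSO.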

[6] = target: Signal transducer and activator of transcription 3 (Homo sapiens) (UniProt P40763); assay: ATG_STAT3_CIS: Attagene CIS-FACTORIAL HepG2 Assay for human Signal Transducer and Activator of Transcription 3 (STAT3) (AID 2282963); conditions: HepG2, Attagene cis-factorial STAT3 reporter transcription; actives raise or lower the signal
Signal transducer and activator of transcription 3 (Homo sapiens), sequence (P40763 whole entry, looked up): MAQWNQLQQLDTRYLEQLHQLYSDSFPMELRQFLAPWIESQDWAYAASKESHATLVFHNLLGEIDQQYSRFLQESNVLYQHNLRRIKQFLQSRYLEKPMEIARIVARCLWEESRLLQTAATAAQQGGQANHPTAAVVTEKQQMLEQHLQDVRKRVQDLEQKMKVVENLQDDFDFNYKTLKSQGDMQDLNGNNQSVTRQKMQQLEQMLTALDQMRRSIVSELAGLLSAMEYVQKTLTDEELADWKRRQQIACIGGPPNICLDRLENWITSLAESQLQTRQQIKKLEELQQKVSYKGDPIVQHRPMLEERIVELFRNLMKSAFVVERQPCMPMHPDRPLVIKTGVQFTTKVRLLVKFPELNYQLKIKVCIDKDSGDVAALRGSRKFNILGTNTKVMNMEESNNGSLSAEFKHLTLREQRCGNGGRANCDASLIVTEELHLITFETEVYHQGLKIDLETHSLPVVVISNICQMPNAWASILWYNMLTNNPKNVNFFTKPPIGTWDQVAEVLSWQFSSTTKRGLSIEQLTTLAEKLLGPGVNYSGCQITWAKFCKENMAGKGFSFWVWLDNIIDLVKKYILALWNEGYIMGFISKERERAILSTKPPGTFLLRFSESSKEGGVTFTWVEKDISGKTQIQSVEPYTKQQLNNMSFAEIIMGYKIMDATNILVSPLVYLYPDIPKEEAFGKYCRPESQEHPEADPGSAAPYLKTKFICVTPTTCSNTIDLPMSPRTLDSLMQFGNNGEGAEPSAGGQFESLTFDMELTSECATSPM
Outline: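 Uses human liver HepG2 transiently carrying cis-regulated reporter transcription units. Following 24 h dosing, reporter mRNA induction was detected by RT-PCR and capillary electrophoresis, analysed bidirectionally versus DMSO.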

[7] = ATG_TA_CIS: Attagene CIS-FACTORIAL HepG2 Assay for human TA Basal Promoter (AID 2282964); conditions: HepG2 Attagene CIS-factorial TA basal promoter reporter; actives raise or lower the signal
Outline: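 Transfected HepG2, 24 h compound exposure; RNA → RT-PCR → FAM primer extension → HpaI cut → CE fluorescence. Gain/loss-of-signal fitted against DMSO negative control. Background-control readout.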

[8] = ATG_TCF_b_cat_CIS: Attagene CIS-FACTORIAL HepG2 Assay for human T-Cell-Factor with beta-catenin (TCF/b-cat) (AID 2282965); conditions: HepG2 TCF/beta-catenin cis-reporter transcription, actives raise or lower the signal
Outline: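 Using capillary electrophoresis as the read-out, labelled reporter cDNA fragments from transiently transfected HepG2 were sized and quantified. Exposure lasted 24 hours; activity in either direction was referenced to DMSO.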

[9] = ATG_TAL_CIS: Attagene CIS-FACTORIAL HepG2 Assay for human TAL Basal Promoter (AID 2282966); conditions: HepG2 Attagene cis-factorial TAL promoter reporter; actives raise or lower the signal;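 also: background control endpoint measuring basal TAL promoter reporter mRNA not a specific factor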
Outline: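 Transiently transfected HepG2 (cis-regulated reporter units), 24 h treatment, mRNA read by fluorescent CE after RT-PCR; bidirectional fit, DMSO baseline.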

[10] = ATG_TGFb_CIS: Attagene CIS-FACTORIAL HepG2 Assay for human Transforming Growth Factor (TGF) (AID 2282967); conditions: HepG2 Attagene CIS TGFb reporter, mRNA transcription; actives raise or lower the signal
Outline: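 Readout: fluorescently labeled reporter cDNA fragments resolved by capillary electrophoresis after RT-PCR. Transfected HepG2 cells dosed for 24 h; endogenous TF activity at TGFB1-linked cis element; gain or loss fitted relative to DMSO.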

[11] = ATG_VDRE_CIS: Attagene CIS-FACTORIAL HepG2 Assay for human Vitamin D Receptor Element (VDRE) (AID 2282968); conditions: HepG2 VDRE cis-reporter transcription, actives raise or lower the signal
Outline: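 Transfected HepG2 reporter cells, chemical treatment 24 h. RNA isolated, cDNA amplified with reporter-specific primers, products analysed by capillary electrophoresis. Endpoint fitted in both directions versus DMSO.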

[12] = target: X-box-binding protein 1 (Homo sapiens) (UniProt P17861); assay: ATG_Xbp1_CIS: Attagene CIS-FACTORIAL HepG2 Assay for human X-box Binding Protein 1 (XBP1) (AID 2282972); conditions: HepG2 XBP1 cis-element reporter, Attagene multiplex; actives raise or lower the signal
X-box-binding protein 1 (Homo sapiens), sequence (P17861 whole entry, looked up): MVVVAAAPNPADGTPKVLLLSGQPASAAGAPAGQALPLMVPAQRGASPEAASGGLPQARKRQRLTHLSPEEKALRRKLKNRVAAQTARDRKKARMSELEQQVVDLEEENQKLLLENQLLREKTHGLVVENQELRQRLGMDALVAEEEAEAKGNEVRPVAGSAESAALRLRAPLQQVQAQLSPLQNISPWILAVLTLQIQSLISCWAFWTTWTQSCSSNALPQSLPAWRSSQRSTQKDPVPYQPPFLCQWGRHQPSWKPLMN
Outline: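 Changes in reporter transcript abundance, read by RT-PCR and capillary electrophoresis, reflect endogenous transcription factor activity. Transfected HepG2 cells received compound for 24 hours; DMSO defined baseline for bidirectional analysis.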

[13] = ATG_M_19_TRANS: Attagene TRANS-FACTORIAL HepG2 Assay for M19 Transcription Factor (Internal Marker) (AID 2282974; active = hit-call score of the fitted dose curve at least 0.9, where 1 is the maximum); conditions: HepG2 Attagene TRANS-FACTORIAL M19 internal marker reporter
Outline: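 Multiplexed TRANS format: HepG2 liver cells bearing transient GAL4-UAS reporter units, chemical treatment 24 h, reporter transcripts quantified by RT-PCR plus capillary electrophoresis. DMSO defines baseline.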

[14] = ATG_GAL4_TRANS: Attagene TRANS-FACTORIAL HepG2 Assay for GAL4 (Internal Marker) (AID 2282976; active = hit-call score of the fitted dose curve at least 0.9, where 1 is the maximum); conditions: HepG2 Attagene TRANS GAL4 internal marker reporter
Outline: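 HepG2 cells transiently transfected with multiplexed GAL4-UAS reporter constructs were dosed for 24 h. Reporter mRNA was measured by RT-PCR, 6-FAM primer extension, HpaI digestion and capillary electrophoresis, and gain of signal was fitted relative to DMSO.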

[15] = ATG_Sox_CIS: Attagene CIS-FACTORIAL HepG2 Assay for human SRY-box transcription factor (SOX) (AID 2282960); conditions: HepG2 Attagene cis-factorial SOX reporter, mRNA; actives raise or lower the signal
Outline: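 Fluorescence-labelled cDNA fragments from reporter transcripts, sized by CE, give the signal. Cells: HepG2, transiently transfected with cis-regulated reporter units. Exposure 24 h; DMSO negative control; bidirectional curve fitting.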

[16] = target: Transcription factor Sp1 (Homo sapiens) (UniProt P08047); assay: ATG_Sp1_CIS: Attagene CIS-FACTORIAL HepG2 Assay for human Specificity Protein 1 (Sp1) (AID 2282961); conditions: HepG2 Sp1 cis-reporter transcription, actives raise or lower the signal
Transcription factor Sp1 (Homo sapiens), sequence (P08047 whole entry, looked up): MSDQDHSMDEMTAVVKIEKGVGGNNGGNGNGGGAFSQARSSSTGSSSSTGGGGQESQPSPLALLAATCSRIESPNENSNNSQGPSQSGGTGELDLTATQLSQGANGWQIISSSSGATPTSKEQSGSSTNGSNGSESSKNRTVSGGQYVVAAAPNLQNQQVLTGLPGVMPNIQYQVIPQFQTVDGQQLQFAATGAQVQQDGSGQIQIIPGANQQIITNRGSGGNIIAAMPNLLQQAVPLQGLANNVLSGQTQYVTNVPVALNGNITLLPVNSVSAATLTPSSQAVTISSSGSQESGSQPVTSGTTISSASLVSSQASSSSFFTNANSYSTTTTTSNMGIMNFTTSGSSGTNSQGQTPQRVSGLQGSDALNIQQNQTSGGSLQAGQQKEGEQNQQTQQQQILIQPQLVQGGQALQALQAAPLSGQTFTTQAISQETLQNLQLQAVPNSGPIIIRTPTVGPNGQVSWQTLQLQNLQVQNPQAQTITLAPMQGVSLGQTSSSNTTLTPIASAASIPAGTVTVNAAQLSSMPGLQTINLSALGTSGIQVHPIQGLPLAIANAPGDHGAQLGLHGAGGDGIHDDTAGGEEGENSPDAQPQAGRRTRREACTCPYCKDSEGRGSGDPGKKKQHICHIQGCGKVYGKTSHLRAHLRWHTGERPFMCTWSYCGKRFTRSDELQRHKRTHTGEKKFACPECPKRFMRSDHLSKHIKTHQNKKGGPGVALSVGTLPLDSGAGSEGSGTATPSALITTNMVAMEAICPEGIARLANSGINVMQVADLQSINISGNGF
Outline: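 Chemicals are dosed onto HepG2 cells transfected with multiple cis-promoter reporter constructs, and after 24 h reporter RNA is reverse-transcribed, PCR-amplified and resolved by capillary electrophoresis for fluorescence quantitation; activity is scored up or down against DMSO.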

[17] = target: Nuclear receptor subfamily 1 group I member 3 (Homo sapiens) (UniProt Q14994); assay: ATG_CAR_TRANS: Attagene TRANS-FACTORIAL HepG2 Assay for human Constitutive Androstane Receptor (CAR) (AID 2282969; active = hit-call score of the fitted dose curve at least 0.9, where 1 is the maximum;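 also: activators raise reporter mRNA above DMSO so AC50 marks induction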); conditions: HepG2 Attagene TRANS-FACTORIAL CAR reporter
Nuclear receptor subfamily 1 group I member 3 (Homo sapiens), sequence (Q14994 whole entry, looked up, the tested form may be a part): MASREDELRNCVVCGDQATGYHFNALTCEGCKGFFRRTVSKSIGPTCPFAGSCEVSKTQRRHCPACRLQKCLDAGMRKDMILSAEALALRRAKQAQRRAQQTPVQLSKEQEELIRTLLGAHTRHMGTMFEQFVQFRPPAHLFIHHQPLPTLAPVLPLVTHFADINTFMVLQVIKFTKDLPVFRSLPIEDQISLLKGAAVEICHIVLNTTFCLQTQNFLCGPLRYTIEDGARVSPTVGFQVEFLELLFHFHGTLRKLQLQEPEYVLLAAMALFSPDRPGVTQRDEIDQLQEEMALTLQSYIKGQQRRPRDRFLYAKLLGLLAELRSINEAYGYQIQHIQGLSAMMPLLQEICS
Outline: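 Steps: transient transfection of HepG2 with multiple GAL4-UAS reporter units; 24 h compound incubation; RNA isolation, RT-PCR, 6-FAM primer extension, HpaI digest; capillary electrophoresis. Gain-of-signal relative to DMSO negative control.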

[18] = target: Estrogen receptor (Homo sapiens) (UniProt P03372); assay: ATG_ERa_TRANS: Attagene TRANS-FACTORIAL HepG2 Assay for human Estrogen Receptor alpha (ERa) (AID 2282970; active = hit-call score of the fitted dose curve at least 0.9, where 1 is the maximum); conditions: HepG2 Attagene TRANS ERa GAL4 reporter, mRNA
Estrogen receptor (Homo sapiens), sequence (P03372 whole entry, looked up, the tested form may be a part): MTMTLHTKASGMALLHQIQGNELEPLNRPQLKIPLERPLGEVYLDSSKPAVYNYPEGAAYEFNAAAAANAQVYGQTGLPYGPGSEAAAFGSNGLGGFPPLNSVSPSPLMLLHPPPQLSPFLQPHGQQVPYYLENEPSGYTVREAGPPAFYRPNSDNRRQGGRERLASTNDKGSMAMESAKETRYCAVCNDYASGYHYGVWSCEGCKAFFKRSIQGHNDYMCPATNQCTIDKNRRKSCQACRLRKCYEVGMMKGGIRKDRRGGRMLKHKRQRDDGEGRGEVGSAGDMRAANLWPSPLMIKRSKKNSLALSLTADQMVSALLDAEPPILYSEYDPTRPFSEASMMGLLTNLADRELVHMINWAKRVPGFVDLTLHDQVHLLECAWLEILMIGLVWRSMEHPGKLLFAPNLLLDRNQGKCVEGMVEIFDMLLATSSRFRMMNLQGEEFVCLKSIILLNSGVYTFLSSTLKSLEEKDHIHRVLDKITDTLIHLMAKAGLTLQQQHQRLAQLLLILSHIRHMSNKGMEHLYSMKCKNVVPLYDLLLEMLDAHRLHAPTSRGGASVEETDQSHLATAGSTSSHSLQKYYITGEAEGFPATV
Outline: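 One of 30 multiplexed endpoints from a HepG2 TRANS system, this one reports ERa-Gal4-driven reporter mRNA. Transcripts were quantified 24 hours post-dosing by fluorescent RT-PCR and capillary electrophoresis, with activity scored as induction over DMSO.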

[19] = target: Steroid hormone receptor ERR1 (Homo sapiens) (UniProt P11474); assay: ATG_ERRa_TRANS: Attagene TRANS-FACTORIAL HepG2 Assay for human Estrogen-Related Receptor alpha (ERRa) (AID 2282971; active = hit-call score of the fitted dose curve at least 0.9, where 1 is the maximum); conditions: HepG2 Attagene TRANS reporter, ERRa transactivation
Steroid hormone receptor ERR1 (Homo sapiens), sequence (P11474 whole entry, looked up, the tested form may be a part): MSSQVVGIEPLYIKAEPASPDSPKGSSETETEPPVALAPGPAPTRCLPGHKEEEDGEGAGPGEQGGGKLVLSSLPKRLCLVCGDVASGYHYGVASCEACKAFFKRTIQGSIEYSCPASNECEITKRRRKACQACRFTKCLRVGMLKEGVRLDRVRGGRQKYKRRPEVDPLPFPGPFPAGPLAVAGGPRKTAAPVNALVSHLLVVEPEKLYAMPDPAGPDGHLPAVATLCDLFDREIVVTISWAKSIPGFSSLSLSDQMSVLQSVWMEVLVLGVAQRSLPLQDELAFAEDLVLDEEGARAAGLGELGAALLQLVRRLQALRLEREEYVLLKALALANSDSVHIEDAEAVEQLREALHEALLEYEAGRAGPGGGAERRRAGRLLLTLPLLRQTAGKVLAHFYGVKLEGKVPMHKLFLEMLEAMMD
Outline: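 HepG2 cells transiently transfected with multiplexed GAL4-UAS reporter units reading chimeric ERRa-Gal4 activity; 24 h compound exposure. Reporter mRNA measured by RT-PCR, 6-FAM labelling, HpaI digest and capillary electrophoresis; gain of signal fitted versus DMSO baseline.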

[20] = target: Estrogen-related receptor gamma (Homo sapiens) (UniProt P62508); assay: ATG_ERRg_TRANS: Attagene TRANS-FACTORIAL HepG2 Assay for human Estrogen-Related Receptor gamma (ERRg) (AID 2282977; active = hit-call score of the fitted dose curve at least 0.9, where 1 is the maximum;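 also: hits increase reporter signal over DMSO so potencies reflect activators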); conditions: HepG2 Attagene TRANS reporter, ERRg transactivation
Estrogen-related receptor gamma (Homo sapiens), sequence (P62508 whole entry, looked up, the tested form may be a part): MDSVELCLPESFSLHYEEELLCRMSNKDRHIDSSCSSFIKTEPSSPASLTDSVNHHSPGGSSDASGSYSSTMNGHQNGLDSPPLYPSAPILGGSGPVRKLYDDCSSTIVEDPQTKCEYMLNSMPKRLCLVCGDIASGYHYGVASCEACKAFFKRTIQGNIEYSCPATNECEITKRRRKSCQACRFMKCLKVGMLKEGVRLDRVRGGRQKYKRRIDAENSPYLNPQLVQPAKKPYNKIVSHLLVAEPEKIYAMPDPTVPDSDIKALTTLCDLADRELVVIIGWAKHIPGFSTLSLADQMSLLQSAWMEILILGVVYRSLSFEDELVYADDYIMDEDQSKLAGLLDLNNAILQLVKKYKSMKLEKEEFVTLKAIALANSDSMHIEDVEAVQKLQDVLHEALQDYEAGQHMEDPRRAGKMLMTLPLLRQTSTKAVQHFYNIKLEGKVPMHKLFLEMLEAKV
Outline: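 Readout: fluorescent reporter-mRNA fragments resolved by capillary electrophoresis after RT-PCR and HpaI cut. Cells: transiently transfected HepG2 carrying GAL4-UAS reporters driven by exogenous NR-Gal4 chimeras, dosed 24 h. Activity fitted upward relative to DMSO baseline.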

Measured: AC50

C=C(C)C(=O)O
not listed: [15] | [16] | [17] | [18] | [19] | [20]
inactive: all other assays above

COc1ccc(O)cc1
active: [2] 57.5 µM
not listed: [4] | [17] | [18] | [19] | [20]
inactive: all other assays above

C=CCOC(=O)CCC1CCCCC1
not listed: [4] | [13] | [18] | [19] | [20]
inactive: all other assays above

CCCCCCCCCCC(CO)CCCCCCCC (centres undefined)
not listed: [4] | [14] | [18] | [19] | [20]
inactive: all other assays above

CCCCCCCCCCCCCOS(=O)(=O)O
active: [3] 7.4 µM
not listed: [7] | [11] | [13] | [16] | [17] | [18] | [19] | [20]
inactive: all other assays above

CC1CCC(C(C)(C)O)CC1 (centres undefined)
not listed: [7] | [15] | [18] | [19] | [20]
inactive: all other assays above

CCCc1c(OCCCOc2ccc(OCC(=O)O)cc2)ccc(C(C)=O)c1O
active: [2] 8.44 µM | [3] 0.272 µM | [4] 4.66 µM | [7] 26.7 µM | [8] 25.6 µM | [10] 70.5 µM | [11] 27.5 µM
inactive: [1] | [16] | [6] | [9] | [12] | [14]

CCC(=O)OCc1ccccc1
not listed: [10] | [14] | [15] | [17] | [18] | [19] | [20]
inactive: all other assays above

C[C@H]1C[C@@H]2[C@H]([C@@H](O)C[C@@]3(C)[C@H]2CC[C@]3(O)C(=O)CO)[C@@]2(C)C=CC(=O)C=C12
active: [2] 62.9 µM
not listed: [11] | [13] | [14] | [16] | [17] | [18] | [19] | [20]
inactive: all other assays above

CCCCCCCCCOC(C)=O
active: [2] 49 µM
not listed: [4] | [19] | [20]
inactive: all other assays above

C=CC(C)(O)CCC=C(C)CCC=C(C)C (centres undefined)
active: [1] 134 µM | [2] 9.06 µM | [16] 161 µM | [5] 114 µM | [7] 146 µM | [9] 166 µM | [10] 187 µM
inactive: [3] | [4] | [8]

CC(C)=CCO
active: [2] 47.2 µM
not listed: [11] | [16] | [17] | [20]
inactive: all other assays above

CC(CC(C)(C)C)CC(C)(C)CC(C)(C)C (centres undefined)
not listed: [7] | [10] | [13] | [14] | [15] | [18] | [19] | [20]
inactive: all other assays above

C=C(C)C(=O)OCCOC(=O)CC(C)=O
not listed: [4] | [17] | [18] | [19] | [20]
inactive: all other assays above

Cc1ccc2sc3cccc(C)c3c2c1
not listed: [13] | [14] | [15] | [19] | [20]
inactive: all other assays above

Nc1cc(Cl)c(O)c(Cl)c1
active: [1] 136 µM | [2] 24.8 µM | [3] 45.3 µM | [4] 60.2 µM | [5] 130 µM | [8] 64.2 µM | [11] 70.7 µM
not listed: [14] | [15] | [17]
inactive: all other assays above

O=C(Nc1ccccc1)c1cc([N+](=O)[O-])ccc1Cl
active: [1] 32.8 µM | [2] 2.97 µM | [18] 5.47 µM
not listed: [10] | [11] | [12] | [13] | [14] | [15] | [19]
inactive: all other assays above

N#Cc1ccc(CC(=NNC(=O)Nc2ccc(OC(F)(F)F)cc2)c2cccc(C(F)(F)F)c2)cc1
not listed: [6] | [15] | [18] | [19] | [20]
inactive: all other assays above
